Data published in PubChem BioAssay AID1159580 (chemical genetic matrix, 2015).
Several values for one entry are separate records, joined by “and”; a condition that tells them apart may be missing. Equal entries are not always repeated. In all, about 5,500 compounds went through this assay and about 2,000 (36%) were called active. Inconclusive results (about 18%) are left out. Cut-off read from the data, not from the text of the source: active = normalized growth mostly below about 0.91 (no sharp cut-off); inconclusive = no clear call, values can overlap the other calls; inactive = mostly above about 0.92. The list shows a part of the results.

Assay: chemical genetic growth profiling, strain panel (AID 1159580);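 note: tested at 20 µM; growth read once vehicle control cultures reached saturation at 30 °C; 1 = growth at the plate median or of vehicle wells; lower values mean less growth of the strain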
Conditions: S. cerevisiae deletion strains, growth OD

Measured: normalized growth

CN1CCCN=C1COC(=O)C(O)(c1ccccc1)C1CCCCC1 (stereo unspecified)
inactive: locus YAL013W, strain DEP1, hits give low values 1.01 | locus YAL021C, strain ccr4, hits give low values 1 | locus YAL026C, strain drs2, hits give low values 0.993 | locus YAL030W, strain snc1, hits give low values 0.996 | locus YBL061C, strain skt5, hits give low values 0.987 | locus YBR009C, strain hhf1, hits give low values 0.994 | locus YBR021W, strain FUR4, hits give low values 1.03 | locus YBR023C, strain chs3, hits give low values 0.987 | locus YBR171W, strain sec66, hits give low values 0.993 | locus YBR229C, strain ROT2, hits give low values 1.01 | locus YBR231C, strain swc5, hits give low values 1 | locus YBR279W, strain paf1, hits give low values 0.993 | locus YCL011C, strain gbp2, hits give low values 1 | locus YCL016C, strain dcc1, hits give low values 0.991 | locus YCL029C, strain bik1, hits give low values 0.99 | locus YCL061C, strain MRC1, hits give low values 0.994 | locus YCL069W, strain vba3, hits give low values 0.997 | locus YCR088W, strain abp1, hits give low values 0.997 | locus YDL005C, strain med2, hits give low values 0.98 | locus YDL035C, strain GPR1, hits give low values 1 | locus YDL040C, strain nat1, hits give low values 0.998 | locus YDL074C, strain BRE1, hits give low values 1.01 | locus YDL101C, strain DUN1, hits give low values 1.01 | locus YDL134C, strain PPH21, hits give low values 1.02 | locus YDL185W, strain tfp1, hits give low values 1 | locus YDL192W, strain arf1, hits give low values 0.999 | locus YDR001C, strain nth1, hits give low values 0.995 | locus YDR069C, strain doa4, hits give low values 0.99 | locus YDR101C, strain arx1, hits give low values 0.968 | locus YDR137W, strain rgp1, hits give low values 0.99 | locus YDR150W, strain NUM1, hits give low values 1.01 | locus YDR159W, strain sac3, hits give low values 1 | locus YDR162C, strain NBP2, hits give low values 1 | locus YDR195W, strain ref2 0.993 | locus YDR297W, strain sur2, hits give low values 1 | locus YDR318W, strain mcm21, hits give low values 0.983 | locus YDR334W, strain swr1, hits give low values 0.989 | locus YDR335W, strain msn5, hits give low values 0.997 | locus YDR388W, hits give low values 0.989 | locus YDR392W, strain spt3, hits give low values 1 | locus YDR502C, strain sam2, hits give low values 0.994 | locus YEL003W, strain gim4, hits give low values 0.997 | locus YEL037C, strain rad23, hits give low values 0.991 | locus YEL061C, strain CIN8 (second series), hits give low values 0.999 | locus YEL061C, strain CIN8, hits give low values 1.01 | locus YER015W, strain faa2, hits give low values 0.978 | locus YER016W, strain bim1, hits give low values 0.994 | locus YER110C, hits give low values 0.991 | locus YER111C, strain swi4, hits give low values 0.995 | locus YER155C, strain BEM2 (second series), hits give low values 1.01 | locus YER155C, strain BEM2, hits give low values 1.03 | locus YER167W, strain BCK2, hits give low values 1.01 | locus YFR010W, strain ubp6, hits give low values 1.01 | locus YGL078C, strain dbp3, hits give low values 0.987 | locus YGL086W, strain mad1, hits give low values 0.992 | locus YGL167C, strain pmr1, hits give low values 0.987 | locus YGL173C, strain kem1, hits give low values 0.987 | locus YGL227W, strain vid30, hits give low values 0.993 | locus YGL240W, strain doc1, hits give low values 1 | locus YGL248W, strain PDE1, hits give low values 1.01 | locus YGL253W, strain hxk2, hits give low values 0.998 | locus YGR078C, strain PAC10, hits give low values 0.991 | locus YGR135W, strain pre9, hits give low values 0.978 | locus YGR229C, strain SMI1, hits give low values 0.99 | locus YGR252W, strain gcn5, hits give low values 1.05 | locus YHR013C, strain ard1, hits give low values 0.981 | locus YHR027C, strain rpn1, hits give low values 0.991 | locus YHR030C, strain SLT2, hits give low values 1.01 and 0.997 | locus YHR079C, strain IRE1 (second series), hits give low values 0.988 | locus YHR079C, strain IRE1, hits give low values 1.01 | locus YHR094C, strain hxt1, hits give low values 0.985 | locus YHR129C, strain ARP1, hits give low values 1.02 | locus YHR142W, strain chs7, hits give low values 0.998 | locus YHR200W, strain rpn10, hits give low values 0.993 | locus YIL066C, strain RNR3, hits give low values 1 | locus YIL073C, strain SPO22, hits give low values 0.999 | locus YIL125W, strain kgd1, hits give low values 0.998 | locus YIR030C, strain dcg1, hits give low values 0.985 | locus YJL092W, strain hpr5, hits give low values 0.997 | locus YJL095W, strain BCK1 (second series), hits give low values 0.998 | locus YJL095W, strain BCK1, hits give low values 1 and 1.01 | locus YJL115W, strain asf1, hits give low values 0.986 | locus YJL129C, strain trk1, hits give low values 1.02 | locus YJL134W, strain LCB3, hits give low values 1.01 | locus YJL154C, strain vps35, hits give low values 0.996 | locus YJL166W, strain qcr8, hits give low values 0.99 | locus YJL168C, strain set2, hits give low values 0.992 | locus YJL187C, strain SWE1 (second series), hits give low values 1.01 | locus YJL187C, strain SWE1, hits give low values 0.999 | locus YJR043C, strain POL32, hits give low values 1 | locus YJR066W, strain TOR1, hits give low values 0.952
